Reference: PubChem BioAssay (NCATS)
Results filed as inconclusive are left out. The source made the active and inactive calls. Unless noted, calls come from the whole dose curve.

How the values were obtained:
[1] = qHTS for Inhibitors of the Functional Ribonucleoprotein Complex (vRNP) of Lassa (LASV) Arenavirus: LASV Primary Screen - GLuc reporter signal (AID 1347082; calls by dose curve; tested in HEK293 reporter line; note: nearly all actives have a fitted effect of over 60% in size)
[2] = qHTS for Inhibitors of the Functional Ribonucleoprotein Complex (vRNP) of Lassa (LASV) Arenavirus: Viability assay - alamar blue signal for LASV Primary Screen (AID 1347083; calls by dose curve; tested in HEK293 reporter line; note: nearly all actives have a fitted effect of over 80% in size)
[3] = qHTS for Inhibitors of the Functional Ribonucleoprotein Complex (vRNP) of Lymphocytic Choriomeningitis Arenaviruses (LCMV): Viability assay - alamar blue signal for LCMV Primary Screen (AID 1347085; calls by dose curve; tested in HEK293 reporter line; note: nearly all actives have a fitted effect of over 80% in size)
[4] = biological target: Nucleoprotein (Lymphocytic choriomeningitis virus (strain Armstrong)) (UniProt P09992); assay: qHTS for Inhibitors of the Functional Ribonucleoprotein Complex (vRNP) of Lymphocytic Choriomeningitis Arenaviruses (LCMV): LCMV Primary Screen - GLuc reporter signal (AID 1347086); note: nearly all actives have a fitted effect of over 70% in size
Nucleoprotein (Lymphocytic choriomeningitis virus (strain Armstrong)), sequence (P09992 whole entry, looked up): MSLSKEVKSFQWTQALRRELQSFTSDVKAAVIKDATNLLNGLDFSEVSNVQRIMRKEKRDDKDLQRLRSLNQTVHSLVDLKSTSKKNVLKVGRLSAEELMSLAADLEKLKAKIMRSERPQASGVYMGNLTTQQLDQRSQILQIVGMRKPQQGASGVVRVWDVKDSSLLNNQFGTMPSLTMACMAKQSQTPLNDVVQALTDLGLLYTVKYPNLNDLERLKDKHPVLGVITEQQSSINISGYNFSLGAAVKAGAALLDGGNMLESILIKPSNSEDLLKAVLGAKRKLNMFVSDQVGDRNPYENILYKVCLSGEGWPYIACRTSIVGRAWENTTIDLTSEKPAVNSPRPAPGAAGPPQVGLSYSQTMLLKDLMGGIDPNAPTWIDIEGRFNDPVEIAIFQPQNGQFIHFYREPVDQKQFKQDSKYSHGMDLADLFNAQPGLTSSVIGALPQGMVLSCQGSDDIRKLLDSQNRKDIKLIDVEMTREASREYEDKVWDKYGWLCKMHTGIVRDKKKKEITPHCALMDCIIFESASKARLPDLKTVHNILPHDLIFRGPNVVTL

Measured: Potency
Note: series mostly up to about 57 µM.

O=C(OCCc1ccccc1)c1ccccc1
inactive: all assays above

O=C(O)[C@H]1O[C@H](Oc2cc3oc(-c4ccccc4)cc(=O)c3c(O)c2O)[C@H](O)[C@@H](O)[C@H]1O
inactive: all assays above

CC(C)CC(=O)[C@@H](O)Cc1ccc(O)cc1
inactive: all assays above

C=CCCC[C@@H]1OC(=O)CNC(=O)C([C@@H](C)CC)NC(=O)[C@@H]2CCCN2C(=O)C([C@@H](C)CC)OC(=O)[C@H](Cc2ccccc2)N(C)C(=O)[C@H](C(C)C)NC(=O)C1(C)C (some centres undefined)
inactive: all assays above

CC(C)CCOC(=O)c1ccccc1
inactive: all assays above

c1coc(Cn2cccc2)c1
inactive: all assays above

COc1ccc(CO)cc1
inactive: all assays above

CC1(C)CC(=O)CC(C)(C)N1
inactive: all assays above

C[N+](C)(C)CCOP(=O)([O-])OC[C@H](O)CO
inactive: all assays above

O=C(O)[C@H]1NC[C@H]2C[C@H]21
inactive: all assays above

CCCCCCC[C@@H](C/C=C/CCC(=O)O)OC
inactive: all assays above

CCCCCCCCCO
inactive: all assays above

O=c1cc(CCc2ccccc2)oc2cccc(O)c12
inactive: all assays above

c1csc(-c2ccc(-c3cccs3)s2)c1
inactive: all assays above

CCCCCC(C)O (centres undefined)
inactive: all assays above

COC(=O)N1c2ccccc2C23[C@@H]4CN5CCC[C@]6(CCC12C(O)(C6)C4=O)[C@H]53
inactive: all assays above

O=C1NC(=O)C(Cc2ccc(O)cc2)N1 (centres undefined)
inactive: all assays above

COc1ccccc1NC(C)=O
inactive: all assays above

CC1=CC(=O)[C@H]2C[C@@H]1C2(C)C
inactive: all assays above

NCCC[C@H](N)CC(=O)N[C@H]1CNC(=O)[C@H]([C@H]2C[C@H](O)N=C(N)N2)NC(=O)C(=CNC(N)=O)NC(=O)[C@H](CO)NC(=O)[C@H](CO)NC1=O
inactive: all assays above

CC1CCC(=O)O1 (centres undefined)
inactive: all assays above

CC(=O)[C@@]1(O)CCC2C3CC[C@H]4C[C@@H](O)CC[C@]4(C)C3CC[C@@]21C (some centres undefined)
inactive: all assays above

COc1cc2c(cc1OC)C(C(=O)c1ccc(OC)c(OC)c1O)=NCC2
inactive: all assays above

OC(c1cc(C(F)(F)F)nc2c(C(F)(F)F)cccc12)C1CCCCN1 (centres undefined)
inactive: all assays above

OCCc1c[nH]c2ccccc12
inactive: all assays above

COc1c(O)cc2c(=O)oc3c(OC)c(O)cc4c(=O)oc1c2c34
inactive: all assays above

CCCCCCCCCCCCC
inactive: all assays above

COc1ccc2[nH]c3c(c2c1)CCn1c-3nc2ccccc2c1=O
inactive: all assays above

CCCCCCCCC=O
inactive: all assays above

CCOC(=O)c1cc(=O)[nH]c2ccccc12
inactive: all assays above

O=c1c(O[C@@H]2OC([C@H](O)CO)[C@H](O)[C@H]2O)c(-c2ccc(O)c(O)c2)oc2cc(O)cc(O)c12 (some centres undefined)
inactive: all assays above
